# Measured values reported in PubChem BioAssay (NCATS).
# A number with no mark means an inactive call. Results filed as inconclusive are left out. Calls of active or inactive are those of the source. Unless noted, calls come from the whole dose curve; as a rule, active = well fitted curve in either direction with a large enough effect (not every such curve was filed as active); inconclusive = small, poorly fitted or top-dose-only effect, or another doubt; inactive = flat fitted curve, though single readings scatter.
# Legend:
# [1] = target: Lysosomal acid glucosylceramidase (Homo sapiens) (UniProt P04062); assay: Glucocerebrosidase-p2 (AID 348; in the data active = potency below about 10 µM; note: potency is the fitted concentration of half-maximal effect); conditions: purified GBA, blue fluorogenic substrate, 40 min
# How it was run: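 Normal human glucocerebrosidase (0.2 nM) with blue fluorogenic substrate (80 uM final) in citrate/phosphate pH 5.9 with 10mM sodium taurocholate, 0.01% tween-20; 40 min RT, NaOH/glycine stop; fluorescence Ex 365/Em 440; AC50 from a titration from 0.6 nM upwards.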
# [2] = AP1 Signaling Pathway (AID 357); conditions: ME-180 AP-1-bla reporter, EGF-induced, beta-lactamase ratio, 5 h; at 7.69 µM (top of the series) unless noted;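 note: ME-180 reporter cells stimulated with EGF at its EC50 level; % is set by controls: 0 for no effect and ±100 for the full control effect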
# How it was run: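 Cells are seeded overnight, exposed to compound titrations and an EC50 level of EGF for 5 hours at 37 °C, then loaded with CCF4 dye for 2.5 hours. Beta-lactamase activity under the AP-1 element is read as a blue/green ratio.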
# [3] = target: Cytochrome P450 1A2 (Homo sapiens) (UniProt P05177); assay: p450-cyp1a2 (AID 410; calls by dose curve; note: potency is the fitted concentration of half-maximal effect;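 for activity change, negative = inhibition: -100% = full effect of reference inhibitor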); conditions: recombinant CYP1A2, luciferin-ME demethylation, luminescence; series mostly up to 57 µM
# How it was run: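 Luminescent demethylation readout: Luciferin-ME (100uM, equal to Km) turned over by 20nM CYP1A2 for 60 min at room temperature after NADPH regeneration addition, following 10 min compound preincubation. Normalization used 57 uM furafylline as full inhibition.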
# [4] = NFAT Signaling Pathway (AID 444); conditions: Jurkat NFAT-bla M1, carbachol, beta-lactamase ratio, 5 h; at 7.69 µM (top of the series) unless noted;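 note: carbachol stimulus at about its EC50 of 1 µM final; % is set by controls: 0 for no effect and ±100 for the full control effect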
# How it was run: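 Jurkat cells with NFAT-driven β-lactamase reporter and co-expressed M1 receptor, stimulated with carbachol (final 1 uM, ~EC50), compound titration, 5 h at 37 °C. CCF4 loaded 1 h at RT; 460/530 nm ratio gave %activity and AC50.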
# [5] = Stat Signaling Pathway (AID 446); conditions: ME-180 SIE beta-lactamase reporter, IL-6 stimulated, 5 h; at 7.69 µM (top of the series) unless noted;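 note: ME-180 cervical cancer cells given 40 pM IL-6 alongside compound; SIE-controlled beta-lactamase reporter measured as 460/530 nm FRET emission ratio; % is set by controls: 0 for no effect and ±100 for the full control effect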
# How it was run: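 Emission at 460 and 530 nm (excitation 405 nm) reports SIE-controlled beta-lactamase in ME-180 cells. Cells received compound with 40 pM IL-6 for 5 hrs at 37 C; data scaled between 300 pM IL-6 and 125 nM JAK-inhibitor controls.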
# [6] = target: Glucocorticoid receptor (Homo sapiens) (UniProt P04150); assay: GR-EFC Redistribution (AID 451; calls by dose curve; note: potency is the fitted concentration of half-maximal effect); conditions: CHO-K1 GR-EFC translocation, beta-gal luminescence, 2 h
# How it was run: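 CHO-K1 cells expressing nuclear EA and GR-ED fragments of b-gal; compounds titrated up to 46 uM final, 2 h at 37 C. GR nuclear translocation read as complemented b-gal luminescence after 1 h RT detection.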
# [7] = target: Mitogen-activated protein kinase 10 (Mus musculus) (UniProt Q61831); assay: JNK3 AlphaScreen Assay (AID 530); conditions: JNK3 lysate, c-Jun phosphorylation; series mostly up to 57.1 µM;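 note: kinase came from lysate of stimulated human HepG2 cells; signal reports phosphorylation of biotinylated GST-cJun 1-79 at Ser73 with 10 µM ATP; % is set by controls: 0 for no effect and ±100 for the full control effect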
# How it was run: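 Activity was read by AlphaScreen after JNK3-containing HepG2 lysate (cytokine pre-activated) phosphorylated biotinylated GST-cJun with 10 uM ATP at room temperature. Phospho-Ser73 cJun antibody with Protein-A acceptor beads provided detection.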
# [8] = target: 3',5'-cyclic-AMP phosphodiesterase 4B (Homo sapiens) (UniProt Q07343); assay: qHTS Assay for Inhibitors of PDE-IV (AID 607; active = well fitted activation curve with a large enough effect in the main read-out, with a control signal flat, not every such curve was filed as active; note: % of control where 0% means no effect); conditions: HEK293 ACTOne CNG channel cells, membrane potential fluorescence; series mostly up to 22.9 µM
# How it was run: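 The readout is membrane depolarisation from a cAMP-sensing CNG channel, detected with a potential dye at ex 535/em 590. Cells were HEK293-derived (endogenous PDE-IV) at 1000 cells/well, titrated up to 22.9 uM final.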
# [9] = target: Cytochrome P450 3A4 (Homo sapiens) (UniProt P08684); assay: qHTS Assay for Activators of Cytochrome P450 3A4 (AID 885; active = well fitted curve in the direction sought with a large enough effect; an effect the other way counts as inactive or inconclusive; note: nearly all actives have a fitted effect of over 65% in size); conditions: recombinant CYP3A4, Luciferin-PPXE luminescence, 60 min; series mostly up to 57.1 µM
# How it was run: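 Activators are scored by enhanced luminescence from CYP3A4 conversion of luciferin-PPXE (25uM, equal to KM) to luciferin, after 60 min at RT with an NADPH-regenerating system.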
# [10] = target: Cytochrome P450 2C19 (Homo sapiens) (UniProt P33261); assay: qHTS Assay for Inhibitors and Substrates of Cytochrome P450 2C19 (AID 899; active = well fitted curve in the direction sought with a large enough effect; an effect the other way counts as inactive or inconclusive; note: nearly all actives have a fitted effect of over 60% in size; note: potency is the fitted concentration of half-maximal effect); conditions: recombinant CYP2C19, luciferin-H EGE luminescence; series mostly up to 57.1 µM
# How it was run: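 5 nM human CYP2C19 with 10uM Luciferin-H EGE (at KM) in 50mM KPO4, compound preincubated 10 min at 37C, then NADPH regeneration for 60 min at 37C. Luciferin read by luminescence after detection reagent; normalized to 57uM ketoconazole as full inhibition.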
# [11] = Primary qHTS for small molecule stabilizers of the endoplasmic reticulum resident proteome: Secreted ER Calcium Modulated Protein (SERCaMP) assay (AID 1508630; active = well fitted curve in the direction sought with a large enough effect; an effect the other way counts as inactive or inconclusive; note: % is set by controls: 0 for no effect and ±100 for the full control effect); conditions: SH-SY5Y GLuc-SERCaMP (Gaussia luciferase released on ER calcium loss) secretion, thapsigargin, luminescence; series mostly up to 38.4 µM
# How it was run: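 The SH-SY5Y reporter protocol was run at 3 concentrations up to 38.3 uM (primary) or 11 concentrations (follow-up): 16 h compound, 100 nM thapsigargin for 4 h, then extracellular luciferase luminescence.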
# [12] = qHTS Assay for Identification of Small Molecule Agonists for Hypoxia Response Element Signaling Pathway (AID 914; active = well fitted activation curve with a large enough effect in the signal ratio, with a control signal flat, not every such curve was filed as active; the % refers to the signal ratio; note: potency is the fitted concentration of half-maximal effect; for activation: % of control where 0% means no effect); conditions: ME-180 (cervical carcinoma) HRE-bla reporter, beta-lactamase ratio, CoCl2, 17 h; activation: active compounds read high
# How it was run: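 Positive modulation of EC50 CoCl2-induced hypoxia response element signaling is measured in ME-180 cells with a beta-lactamase reporter. Compounds are titrated, incubation runs 17 hours, and %Activity derives from the blue/green ratio.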
# [13] = target: Cytochrome P450 3A4 (Homo sapiens) (UniProt P08684); assay: qHTS Assay for Inhibitors and Substrates of Cytochrome P450 3A4 (AID 884; active = well fitted curve in the direction sought with a large enough effect; an effect the other way counts as inactive or inconclusive; note: potency is the fitted concentration of half-maximal effect; nearly all actives have a fitted effect of over 50% in size); conditions: recombinant CYP3A4, Luciferin-PPXE luminescence; series mostly up to 57.1 µM
# How it was run: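 Luminescent readout of luciferin produced by CYP3A4 (20 nM) dealkylation of Luciferin-PPXE, 25 uM (its KM). NADPH-driven reaction ran 60 min at RT after 10 min compound preincubation; data scaled to 57 uM ketoconazole as 100% inhibition.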
# [14] = target: Glucocorticoid receptor (Homo sapiens) (UniProt P04150); assay: GR-GFP Redistribution (AID 450;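 active = compounds whose dose series gives a full or clear partial fitted curve of increased nuclear translocation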; note: potency is the fitted concentration of half-maximal effect); conditions: U2OS GR-GFP nuclear translocation, laser cytometry, 2 h
# [15] = target: Cytochrome P450 2C9 (Homo sapiens) (UniProt P11712); assay: qHTS Assay for Inhibitors and Substrates of Cytochrome P450 2C9 (AID 883; active = well fitted curve in the direction sought with a large enough effect; an effect the other way counts as inactive or inconclusive; note: potency is the fitted concentration of half-maximal effect; nearly all actives have a fitted effect of over 60% in size); conditions: recombinant CYP2C9, luciferin-H luminescence, 60 min; series mostly up to 57.1 µM
# How it was run: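 Human CYP2C9 (10nM) with Luciferin-H at 100uM (its KM) in 25mM KPO4; compound preincubated 10 min at 37C, then NADPH regeneration for 60 min at 37C. Luciferin read by luminescence after detection reagent; normalized to 57uM sulphaphenazole as full inhibition.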
# [16] = target: Cytochrome P450 2D6 (Homo sapiens) (UniProt P10635); assay: qHTS Assay for Inhibitors and Substrates of Cytochrome P450 2D6 (AID 891; active = well fitted curve in the direction sought with a large enough effect; an effect the other way counts as inactive or inconclusive; note: potency is the fitted concentration of half-maximal effect; nearly all actives have a fitted effect of over 60% in size); conditions: recombinant CYP2D6, luciferin-ME EGE luminescence; series mostly up to 57.1 µM
# How it was run: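 Luminescent read-out of luciferin formed by 5 nM human CYP2D6 demethylating 30 uM Luciferin-ME EGE (Km level) over 60 min at room temperature after NADPH regeneration addition. Data normalized to full inhibition by 1.43 uM quinidine.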
# Sequence of Cytochrome P450 1A2 (Homo sapiens) (P05177 whole entry, looked up): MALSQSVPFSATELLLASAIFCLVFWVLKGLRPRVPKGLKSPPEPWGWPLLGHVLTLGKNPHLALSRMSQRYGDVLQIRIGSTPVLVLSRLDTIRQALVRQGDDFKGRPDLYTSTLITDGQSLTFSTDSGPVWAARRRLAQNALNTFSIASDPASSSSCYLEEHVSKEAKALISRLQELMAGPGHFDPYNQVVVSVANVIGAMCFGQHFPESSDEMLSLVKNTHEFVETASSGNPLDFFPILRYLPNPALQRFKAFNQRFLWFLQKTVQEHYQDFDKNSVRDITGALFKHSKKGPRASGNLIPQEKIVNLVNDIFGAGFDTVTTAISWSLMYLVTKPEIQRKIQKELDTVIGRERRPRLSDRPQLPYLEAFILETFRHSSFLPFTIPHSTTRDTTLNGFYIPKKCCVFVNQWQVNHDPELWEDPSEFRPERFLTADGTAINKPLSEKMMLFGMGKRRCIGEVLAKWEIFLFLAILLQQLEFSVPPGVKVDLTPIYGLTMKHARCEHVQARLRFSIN
# Sequence of Lysosomal acid glucosylceramidase (Homo sapiens) (P04062 whole entry, looked up): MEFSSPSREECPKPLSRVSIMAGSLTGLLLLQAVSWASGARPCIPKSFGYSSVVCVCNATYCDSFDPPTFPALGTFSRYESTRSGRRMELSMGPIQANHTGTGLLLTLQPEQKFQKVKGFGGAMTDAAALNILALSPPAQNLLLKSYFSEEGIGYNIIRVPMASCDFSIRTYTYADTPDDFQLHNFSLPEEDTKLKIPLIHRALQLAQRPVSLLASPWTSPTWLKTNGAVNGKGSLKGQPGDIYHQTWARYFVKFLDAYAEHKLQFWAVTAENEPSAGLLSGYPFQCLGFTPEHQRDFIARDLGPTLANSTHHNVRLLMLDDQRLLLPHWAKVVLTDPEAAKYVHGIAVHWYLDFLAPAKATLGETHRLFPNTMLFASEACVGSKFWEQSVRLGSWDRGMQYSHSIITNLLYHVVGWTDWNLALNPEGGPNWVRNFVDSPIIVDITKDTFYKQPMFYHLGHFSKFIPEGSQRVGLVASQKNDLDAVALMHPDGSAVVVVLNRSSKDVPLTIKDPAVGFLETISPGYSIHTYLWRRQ
# Sequence of 3',5'-cyclic-AMP phosphodiesterase 4B (Homo sapiens) (Q07343 whole entry, looked up): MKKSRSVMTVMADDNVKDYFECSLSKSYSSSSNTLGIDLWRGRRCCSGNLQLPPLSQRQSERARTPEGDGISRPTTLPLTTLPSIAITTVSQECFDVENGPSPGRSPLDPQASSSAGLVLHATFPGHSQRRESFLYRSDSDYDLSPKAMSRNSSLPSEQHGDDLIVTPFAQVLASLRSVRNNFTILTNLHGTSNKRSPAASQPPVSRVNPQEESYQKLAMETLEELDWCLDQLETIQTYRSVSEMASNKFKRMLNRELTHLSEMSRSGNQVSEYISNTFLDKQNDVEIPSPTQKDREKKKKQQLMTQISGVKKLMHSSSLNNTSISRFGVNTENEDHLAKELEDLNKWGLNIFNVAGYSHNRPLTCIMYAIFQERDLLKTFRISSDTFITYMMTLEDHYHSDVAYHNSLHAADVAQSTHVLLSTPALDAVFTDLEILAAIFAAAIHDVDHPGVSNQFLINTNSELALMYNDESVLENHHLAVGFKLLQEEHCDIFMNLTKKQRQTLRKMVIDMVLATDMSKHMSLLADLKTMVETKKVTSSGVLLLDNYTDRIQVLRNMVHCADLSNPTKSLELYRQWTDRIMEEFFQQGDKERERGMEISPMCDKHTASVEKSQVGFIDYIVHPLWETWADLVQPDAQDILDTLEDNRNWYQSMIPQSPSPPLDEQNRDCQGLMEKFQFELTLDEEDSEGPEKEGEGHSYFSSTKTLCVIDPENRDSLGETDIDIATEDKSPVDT
# Sequence of Cytochrome P450 3A4 (Homo sapiens) (P08684 whole entry, looked up): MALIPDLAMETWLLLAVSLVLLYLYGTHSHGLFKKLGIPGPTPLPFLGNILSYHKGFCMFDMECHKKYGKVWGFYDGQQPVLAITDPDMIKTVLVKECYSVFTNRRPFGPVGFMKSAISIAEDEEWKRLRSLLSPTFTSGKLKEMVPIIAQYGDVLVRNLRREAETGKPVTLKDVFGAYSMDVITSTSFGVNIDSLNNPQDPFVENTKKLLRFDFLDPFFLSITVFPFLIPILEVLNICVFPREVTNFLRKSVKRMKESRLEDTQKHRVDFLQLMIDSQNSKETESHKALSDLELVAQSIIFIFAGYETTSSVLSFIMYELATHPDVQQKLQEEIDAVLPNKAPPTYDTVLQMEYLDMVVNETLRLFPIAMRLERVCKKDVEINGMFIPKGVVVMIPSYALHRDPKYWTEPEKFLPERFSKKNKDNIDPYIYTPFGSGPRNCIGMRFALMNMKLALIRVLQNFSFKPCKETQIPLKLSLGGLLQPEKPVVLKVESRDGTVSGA
# Sequence of Cytochrome P450 2C19 (Homo sapiens) (P33261 whole entry, looked up): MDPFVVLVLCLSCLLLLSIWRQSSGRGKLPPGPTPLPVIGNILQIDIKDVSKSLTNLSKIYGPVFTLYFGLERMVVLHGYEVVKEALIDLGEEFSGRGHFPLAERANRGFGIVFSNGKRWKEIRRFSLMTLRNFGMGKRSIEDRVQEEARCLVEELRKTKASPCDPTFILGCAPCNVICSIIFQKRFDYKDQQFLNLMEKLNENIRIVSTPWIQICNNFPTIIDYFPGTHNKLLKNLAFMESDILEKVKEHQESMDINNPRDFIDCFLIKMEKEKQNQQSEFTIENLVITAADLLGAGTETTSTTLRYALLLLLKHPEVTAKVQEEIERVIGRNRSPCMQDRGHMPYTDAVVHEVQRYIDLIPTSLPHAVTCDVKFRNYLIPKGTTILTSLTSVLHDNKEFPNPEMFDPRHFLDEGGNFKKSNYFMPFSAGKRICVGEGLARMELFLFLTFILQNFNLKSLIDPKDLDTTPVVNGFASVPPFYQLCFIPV
# Sequence of Glucocorticoid receptor (Homo sapiens) (P04150 whole entry, looked up, the tested form may be a part): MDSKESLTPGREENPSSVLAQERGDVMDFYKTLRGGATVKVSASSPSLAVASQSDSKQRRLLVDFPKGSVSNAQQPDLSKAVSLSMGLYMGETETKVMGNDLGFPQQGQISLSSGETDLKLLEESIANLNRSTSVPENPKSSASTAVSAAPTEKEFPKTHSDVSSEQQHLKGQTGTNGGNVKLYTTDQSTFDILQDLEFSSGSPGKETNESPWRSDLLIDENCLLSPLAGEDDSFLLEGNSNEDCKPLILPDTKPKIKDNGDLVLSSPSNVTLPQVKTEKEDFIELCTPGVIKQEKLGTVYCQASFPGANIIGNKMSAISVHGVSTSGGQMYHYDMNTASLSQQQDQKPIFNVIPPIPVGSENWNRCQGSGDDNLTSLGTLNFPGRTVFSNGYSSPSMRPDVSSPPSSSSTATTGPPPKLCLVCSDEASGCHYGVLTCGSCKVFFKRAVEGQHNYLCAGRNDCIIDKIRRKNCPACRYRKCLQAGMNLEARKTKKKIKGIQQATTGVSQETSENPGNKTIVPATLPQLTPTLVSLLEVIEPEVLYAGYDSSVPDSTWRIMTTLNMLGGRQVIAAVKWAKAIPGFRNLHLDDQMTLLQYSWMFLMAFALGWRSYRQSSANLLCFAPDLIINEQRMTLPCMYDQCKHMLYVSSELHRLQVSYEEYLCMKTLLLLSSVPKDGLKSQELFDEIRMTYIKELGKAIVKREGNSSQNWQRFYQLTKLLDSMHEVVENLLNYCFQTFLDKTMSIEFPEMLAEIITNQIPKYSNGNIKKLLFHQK
# Sequence of Cytochrome P450 2C9 (Homo sapiens) (P11712 whole entry, looked up): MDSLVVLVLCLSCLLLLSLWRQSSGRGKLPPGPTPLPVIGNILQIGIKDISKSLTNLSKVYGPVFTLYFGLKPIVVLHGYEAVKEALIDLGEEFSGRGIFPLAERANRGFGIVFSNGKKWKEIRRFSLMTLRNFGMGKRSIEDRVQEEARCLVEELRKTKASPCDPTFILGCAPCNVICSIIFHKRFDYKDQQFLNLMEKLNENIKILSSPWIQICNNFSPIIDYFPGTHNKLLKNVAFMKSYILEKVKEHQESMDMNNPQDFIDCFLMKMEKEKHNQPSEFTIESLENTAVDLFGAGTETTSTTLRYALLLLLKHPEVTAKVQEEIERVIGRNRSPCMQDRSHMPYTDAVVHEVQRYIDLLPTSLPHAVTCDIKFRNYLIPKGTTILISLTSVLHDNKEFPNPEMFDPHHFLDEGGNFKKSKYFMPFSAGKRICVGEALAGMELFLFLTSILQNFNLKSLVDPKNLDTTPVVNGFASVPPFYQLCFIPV
# Sequence of Cytochrome P450 2D6 (Homo sapiens) (P10635 whole entry, looked up): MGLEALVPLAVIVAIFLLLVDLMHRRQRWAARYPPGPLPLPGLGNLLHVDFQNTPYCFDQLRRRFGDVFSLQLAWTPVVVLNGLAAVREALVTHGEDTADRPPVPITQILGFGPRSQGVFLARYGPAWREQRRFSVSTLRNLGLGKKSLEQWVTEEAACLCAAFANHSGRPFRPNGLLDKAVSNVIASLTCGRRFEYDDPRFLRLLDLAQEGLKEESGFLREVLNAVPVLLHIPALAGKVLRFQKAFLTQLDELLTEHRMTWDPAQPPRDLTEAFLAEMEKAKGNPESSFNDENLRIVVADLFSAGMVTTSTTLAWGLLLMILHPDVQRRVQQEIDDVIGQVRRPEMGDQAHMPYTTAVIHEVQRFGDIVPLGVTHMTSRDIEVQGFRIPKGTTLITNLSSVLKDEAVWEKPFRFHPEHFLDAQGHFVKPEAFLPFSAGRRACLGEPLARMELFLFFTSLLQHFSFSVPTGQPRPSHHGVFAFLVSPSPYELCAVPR
SMILES,Potency [1],"activity change, negative = inhibition [2]",Potency [3],"activity change, negative = inhibition [4]","activity, negative = inhibition [5]",Potency [6],Potency [7],Potency [8],Potency [9],Potency [10],outcome [11],activation [12],Potency [13],Potency [14],Potency [12],Potency [15],Potency [16]
CC(=O)N1CCC2(CCCN(Cc3nccs3)C2)CC1,> 11.4 µM,3.8%,inactive,-6.07%,6.5%,> 46 µM,inactive,inactive,inactive,5.01 µM (active),inactive,–,–,–,–,–,–
CC(C)NC(=O)N1CC[C@@]2(CCCN(C(=O)c3cccc(F)c3)C2)C1,> 11.4 µM,-5.48%,inactive,10.1%,–,> 46 µM,inactive,inactive,–,–,inactive,–,–,–,–,–,–
COC(=O)N1CCC[C@@]2(CCN(c3ncccn3)C2)C1,> 11.4 µM,2.3%,inactive,11.8%,8.51%,> 46 µM,inactive,inactive,–,–,inactive,23.3%,–,–,–,–,–
COc1ccc(C(=O)N2CCC[C@@]3(CCN(c4cccc(-c5ccccc5)c4)C3)C2)cc1,> 11.4 µM,8.11%,12.6 µM (active),-15.1%,-9.84%,> 46 µM,–,–,inactive,7.94 µM (active),inactive,–,3.16 µM (active),–,–,–,–
CS(=O)(=O)N1CCC[C@@]2(CCN(C(=O)Nc3cccc(C#N)c3)C2)C1,> 11.4 µM,-2.32%,inactive,9.12%,1.86%,> 46 µM,inactive,inactive,inactive,–,inactive,–,–,–,–,–,–
COCCn1c(=O)c(-c2cn(C)c3ccccc23)nc2cnc(Oc3ccccc3)nc21,> 11.4 µM,26.2%,10 µM (active),19.4%,–,> 46 µM,–,inactive,inactive,–,inactive,–,3.16 µM (active),> 9.22 µM,3.16 µM (active),–,–
O=C(c1ccco1)N1CCC[C@@]2(CCN(c3cccc(-c4ccccc4)c3)C2)C1,> 11.4 µM,-1.52%,15.8 µM (active),-22.9%,3.03%,> 46 µM,–,–,–,–,inactive,–,–,–,–,5.01 µM (active),–
O=C(c1ccco1)N1CCC2(CCCN(c3ccccn3)C2)CC1,> 11.4 µM,-0.937%,10 µM (active),–,-3.59%,> 46 µM,inactive,inactive,inactive,–,inactive,–,–,–,–,–,–
O=S(=O)(c1ccccc1)N1CCC2(CCCN(Cc3ccncc3)C2)CC1,> 11.4 µM,-20.2%,12.6 µM (active),–,-3.44%,> 46 µM,inactive,inactive,inactive,0.316 µM (active),inactive,–,3.98 µM (active),–,–,–,–
O=S(=O)(c1ccccc1)N1CCC2(CCCN(Cc3nccs3)C2)CC1,> 11.4 µM,-17.2%,inactive,–,-1.51%,> 46 µM,inactive,inactive,inactive,inactive,inactive,–,3.16 µM (active),–,–,–,–
COc1ccc(-c2nc3cnc(N4CCN(C)CC4)nc3n(CCC#N)c2=O)cc1,> 11.4 µM,23.4%,inactive,–,–,> 46 µM,inactive,inactive,inactive,–,inactive,–,–,> 9.22 µM,3.16 µM (active),–,–
N#Cc1cccc(NC(=O)N2CCCC3(CCN(C(=O)c4csnn4)CC3)C2)c1,> 11.4 µM,6.7%,inactive,–,-0.264%,> 46 µM,inactive,inactive,inactive,–,inactive,-5.53%,–,–,–,–,–
CC(=O)N1CCC[C@@]2(CCN(c3ccccc3)C2)C1,> 11.4 µM,-11%,inactive,–,-6.46%,> 46 µM,inactive,inactive,inactive,–,inactive,–,–,–,–,–,–
O=C(c1cnccn1)N1CCC2(CCCN(Cc3nccs3)C2)CC1,> 11.4 µM,-20.7%,15.8 µM (active),–,-4.76%,> 46 µM,inactive,inactive,inactive,–,inactive,–,–,–,–,–,7.94 µM (active)
